From PubChem BioAssay
Several values for one entry are separate records, joined by “and”; a condition that tells them apart may be missing. Equal entries are not always repeated. Activity calls are given as the source filed them.

Tests used:
[1] = test system: PRMT1 (protein arginine N-methyltransferase 1); experiment: small molecules binding arginine methyltransferase PRMT1 – biochemical, small-molecule microarray, 635 nm fluorescence, primary screen (AID 1088); conditions: higher = more signal;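 note: binding of Prmt1 protein to compounds spotted on small-molecule microarray slides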
[2] = growth effects on S. cerevisiae YJM789 – YJM789 clinical isolate, OD600, 24 h, basal, primary screen (AID 1089); conditions: higher = more signal, called active from +8 up or from −8 down;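 note: growth of clinical yeast isolate S. cerevisiae YJM 789 seeded 1000 cells per well; test concentration not given here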
[3] = S. pombe growth modifiers, basal conditions – strain 972, OD600, 24 h, no modulator, primary screen (AID 1090);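 note: basal condition with compound alone and no growth modifier present; test concentration not given here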; conditions: S. pombe 972 growth, higher = more signal, called active from +8 up or from −8 down
[4] = budding yeast growth modifiers under rapamycin – strain BY4716, OD600, 96 h, primary screen (AID 1091); note: test concentration not given here; conditions: S. cerevisiae BY4716 + rapamycin, higher = more signal, called active from +8 up or from −8 down
[5] = target: Torsin-1A-interacting protein 2 (Homo sapiens) (UniProt Q8NFQ8); experiment: small molecules binding lysate-expressed LULL1 – cell lysate, human LULL1 lysate, 635/667 nm fluorescence, primary screen (AID 1092); conditions: small-molecule microarray, hLULL1 lysate binding, 635 nm fluorescence; higher = more signal;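 note: probe is lysate of COS7 cells overexpressing human LULL1; score merges per-feature 667 nm fluorescence with signal-to-noise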
Sequence of Torsin-1A-interacting protein 2 (Homo sapiens) (Q8NFQ8 whole entry, looked up): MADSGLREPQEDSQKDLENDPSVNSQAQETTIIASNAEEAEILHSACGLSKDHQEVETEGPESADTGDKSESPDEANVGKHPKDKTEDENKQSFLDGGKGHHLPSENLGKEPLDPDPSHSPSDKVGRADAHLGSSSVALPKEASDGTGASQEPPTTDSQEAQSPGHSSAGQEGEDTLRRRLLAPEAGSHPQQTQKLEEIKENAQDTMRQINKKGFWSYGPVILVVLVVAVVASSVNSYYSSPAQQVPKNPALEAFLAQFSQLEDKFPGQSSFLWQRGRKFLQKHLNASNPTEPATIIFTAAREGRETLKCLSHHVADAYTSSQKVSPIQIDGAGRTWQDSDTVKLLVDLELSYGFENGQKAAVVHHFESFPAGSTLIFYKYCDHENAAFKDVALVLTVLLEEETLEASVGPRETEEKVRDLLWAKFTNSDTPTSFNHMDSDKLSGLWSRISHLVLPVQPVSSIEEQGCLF

[6] = optical density change of DRC41 E. coli – strain DRC41, OD650, 24 h, E. coli filamentation project, primary screen (AID 1093);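 note: MC1000 strain lacking acrAB efflux and sulA so SOS filamentation is blocked; test concentration not given here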; conditions: E. coli DRC41 growth, higher = more signal, called active from +8 up or from −8 down
[7] = probe aLefty2 binding to arrayed compounds – biochemical, biotinylated probe, 635/667 nm fluorescence, primary screen (AID 1094); conditions: small-molecule microarray, higher = more signal;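 note: score merges spot fluorescence near 667 nm with spot signal-to-noise ratio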
[8] = test system: Noggin (protein binding on small-molecule microarray); experiment: small molecules binding Noggin protein – biochemical, 635/667 nm fluorescence, primary screen (AID 1095); conditions: 635 nm fluorescence, higher = more signal;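 note: score merges 667 nm feature fluorescence with signal to noise over triplicate slides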
[9] = target: Neurogenic locus notch homolog protein 3 (Homo sapiens) (UniProt Q9UM47); experiment: small molecules binding NOTCH3 protein – biochemical, 635/667 nm fluorescence, primary screen (AID 1096); conditions: small-molecule microarray, 635 nm fluorescence, higher = more signal
Sequence of Neurogenic locus notch homolog protein 3 (Homo sapiens) (Q9UM47 whole entry, looked up): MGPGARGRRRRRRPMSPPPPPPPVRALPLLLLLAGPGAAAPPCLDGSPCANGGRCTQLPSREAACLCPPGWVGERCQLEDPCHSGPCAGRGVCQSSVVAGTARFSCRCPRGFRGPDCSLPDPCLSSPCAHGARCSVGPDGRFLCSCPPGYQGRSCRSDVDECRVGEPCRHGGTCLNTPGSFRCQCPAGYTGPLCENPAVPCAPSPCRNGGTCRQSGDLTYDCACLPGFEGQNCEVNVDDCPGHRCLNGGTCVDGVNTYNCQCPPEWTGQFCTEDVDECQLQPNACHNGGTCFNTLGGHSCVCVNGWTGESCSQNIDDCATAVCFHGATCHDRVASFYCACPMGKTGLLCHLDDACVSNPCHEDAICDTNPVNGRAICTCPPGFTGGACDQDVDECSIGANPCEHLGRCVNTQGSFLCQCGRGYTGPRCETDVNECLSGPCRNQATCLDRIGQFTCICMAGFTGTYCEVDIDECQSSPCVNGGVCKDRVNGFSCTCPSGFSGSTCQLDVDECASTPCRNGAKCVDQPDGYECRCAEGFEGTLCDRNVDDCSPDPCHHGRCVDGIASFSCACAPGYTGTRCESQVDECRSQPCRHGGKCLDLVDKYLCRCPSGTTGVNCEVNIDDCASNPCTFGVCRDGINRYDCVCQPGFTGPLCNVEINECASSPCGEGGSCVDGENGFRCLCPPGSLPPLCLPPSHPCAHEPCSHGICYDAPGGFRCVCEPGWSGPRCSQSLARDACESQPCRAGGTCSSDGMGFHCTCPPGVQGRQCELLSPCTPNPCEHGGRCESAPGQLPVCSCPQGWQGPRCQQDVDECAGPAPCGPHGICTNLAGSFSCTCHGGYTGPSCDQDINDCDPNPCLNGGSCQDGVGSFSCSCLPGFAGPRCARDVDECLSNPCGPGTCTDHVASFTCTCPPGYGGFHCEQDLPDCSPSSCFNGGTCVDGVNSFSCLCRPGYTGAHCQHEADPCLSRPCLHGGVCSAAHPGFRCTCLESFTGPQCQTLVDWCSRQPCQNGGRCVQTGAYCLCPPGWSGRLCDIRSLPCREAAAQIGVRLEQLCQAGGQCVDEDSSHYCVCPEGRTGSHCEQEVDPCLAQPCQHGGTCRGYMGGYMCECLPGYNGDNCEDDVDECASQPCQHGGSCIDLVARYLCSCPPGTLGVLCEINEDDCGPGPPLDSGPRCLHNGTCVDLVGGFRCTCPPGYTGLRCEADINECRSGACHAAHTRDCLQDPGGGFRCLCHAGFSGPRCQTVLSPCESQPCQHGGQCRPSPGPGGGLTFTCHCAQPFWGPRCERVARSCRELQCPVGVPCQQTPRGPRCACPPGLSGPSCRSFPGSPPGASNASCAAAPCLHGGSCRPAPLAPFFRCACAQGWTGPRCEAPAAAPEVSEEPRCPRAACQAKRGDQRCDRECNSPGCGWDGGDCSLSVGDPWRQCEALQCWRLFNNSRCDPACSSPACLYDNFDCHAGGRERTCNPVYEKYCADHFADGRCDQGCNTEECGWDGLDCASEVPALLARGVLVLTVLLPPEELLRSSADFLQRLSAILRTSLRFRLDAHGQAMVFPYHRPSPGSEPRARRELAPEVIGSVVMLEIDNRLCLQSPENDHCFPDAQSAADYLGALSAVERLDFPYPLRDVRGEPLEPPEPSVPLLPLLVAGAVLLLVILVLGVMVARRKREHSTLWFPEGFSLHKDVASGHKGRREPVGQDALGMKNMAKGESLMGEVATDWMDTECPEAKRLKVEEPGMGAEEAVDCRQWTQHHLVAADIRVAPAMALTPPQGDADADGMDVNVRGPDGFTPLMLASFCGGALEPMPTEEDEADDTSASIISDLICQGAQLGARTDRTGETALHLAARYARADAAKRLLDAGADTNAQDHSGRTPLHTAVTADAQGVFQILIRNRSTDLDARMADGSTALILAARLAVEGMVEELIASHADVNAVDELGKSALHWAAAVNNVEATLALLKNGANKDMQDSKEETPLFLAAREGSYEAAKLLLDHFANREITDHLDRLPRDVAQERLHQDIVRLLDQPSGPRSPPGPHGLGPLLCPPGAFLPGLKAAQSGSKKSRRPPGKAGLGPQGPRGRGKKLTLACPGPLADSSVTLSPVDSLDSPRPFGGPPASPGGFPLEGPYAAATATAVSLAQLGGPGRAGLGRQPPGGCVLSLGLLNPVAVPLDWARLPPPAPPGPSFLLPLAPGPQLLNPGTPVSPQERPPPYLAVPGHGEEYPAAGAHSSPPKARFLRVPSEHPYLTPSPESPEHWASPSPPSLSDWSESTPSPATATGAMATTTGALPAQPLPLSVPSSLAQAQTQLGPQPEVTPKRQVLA

[10] = probe aEGFR binding to arrayed compounds – biochemical, biotinylated probe, 635/667 nm fluorescence, primary screen (AID 1097); conditions: small-molecule microarray, higher = more signal;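 note: probe is a biotinylated anti-EGFR antibody binding compounds printed on slides; score combines fluorescence near 667 nm and signal to noise of each spot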
[11] = test system: Plasmodium falciparum Sir2 (PF13_0152, Sir2A); experiment: Plasmodium falciparum Sir2A binding compounds – biochemical, small-molecule microarray, 635 nm fluorescence, primary screen (AID 1098); conditions: fluorescence 635 nm, higher = more signal;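 note: score merges spot fluorescence intensity with its signal-to-noise ratio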
[12] = probe aDKK1 binding to arrayed compounds – biochemical, biotinylated probe, 635/667 nm fluorescence, primary screen (AID 1099); conditions: small-molecule microarray, higher = more signal;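 note: score merges 667nm spot fluorescence with signal to noise across triplicate slides; reference of the scale not given here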
[13] = probe aCHRDL2 binding to arrayed compounds – biochemical, biotinylated probe, 635/667 nm fluorescence, primary screen (AID 1100); conditions: small-molecule microarray, higher = more signal
[14] = change in splice reporter luminescence, either direction, cell-based, HEK293, spliceosome inhibition project, primary screen (AID 1101); conditions: HEK293 splicing luciferase reporter, 24 h, higher = more signal, called active from +8 up or from −8 down;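 note: HEK293 cells carrying a splicing-competent luciferase reporter gene; test concentration not given here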
[15] = target: Fibroblast growth factor 10 (Homo sapiens) (UniProt O15520); experiment: compounds binding fibroblast growth factor 10 – biochemical, small-molecule microarray, 635 nm fluorescence, primary screen (AID 1102); conditions: FGF10 binding, fluorescence 635 nm, higher = more signal
Sequence of Fibroblast growth factor 10 (Homo sapiens) (O15520 whole entry, looked up): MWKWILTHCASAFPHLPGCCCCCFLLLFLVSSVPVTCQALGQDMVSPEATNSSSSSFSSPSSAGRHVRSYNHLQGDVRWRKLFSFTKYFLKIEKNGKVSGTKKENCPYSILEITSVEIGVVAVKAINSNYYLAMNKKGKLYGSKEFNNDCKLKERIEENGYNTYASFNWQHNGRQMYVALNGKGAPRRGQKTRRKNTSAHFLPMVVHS

[16] = test system: glycogen synthase kinase-3 (GSK3A per assay name; protocol says GSK3B); experiment: compounds binding glycogen synthase kinase-3 – biochemical, small-molecule microarray, 635 nm fluorescence, GSK3A, primary screen (AID 1103); conditions: fluorescence 635 nm, higher = more signal; note: the record names both GSK3A and GSK3B
[17] = target: Epidermal growth factor receptor (Homo sapiens) (UniProt P00533); experiment: compounds binding epidermal growth factor receptor – biochemical, small-molecule microarray, 635 nm fluorescence, primary screen (AID 1104); conditions: EGFR binding, higher = more signal;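 note: score merges 667 nm emission intensity with spot signal to noise over triplicate slides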
Sequence of Epidermal growth factor receptor (Homo sapiens) (P00533 whole entry, looked up): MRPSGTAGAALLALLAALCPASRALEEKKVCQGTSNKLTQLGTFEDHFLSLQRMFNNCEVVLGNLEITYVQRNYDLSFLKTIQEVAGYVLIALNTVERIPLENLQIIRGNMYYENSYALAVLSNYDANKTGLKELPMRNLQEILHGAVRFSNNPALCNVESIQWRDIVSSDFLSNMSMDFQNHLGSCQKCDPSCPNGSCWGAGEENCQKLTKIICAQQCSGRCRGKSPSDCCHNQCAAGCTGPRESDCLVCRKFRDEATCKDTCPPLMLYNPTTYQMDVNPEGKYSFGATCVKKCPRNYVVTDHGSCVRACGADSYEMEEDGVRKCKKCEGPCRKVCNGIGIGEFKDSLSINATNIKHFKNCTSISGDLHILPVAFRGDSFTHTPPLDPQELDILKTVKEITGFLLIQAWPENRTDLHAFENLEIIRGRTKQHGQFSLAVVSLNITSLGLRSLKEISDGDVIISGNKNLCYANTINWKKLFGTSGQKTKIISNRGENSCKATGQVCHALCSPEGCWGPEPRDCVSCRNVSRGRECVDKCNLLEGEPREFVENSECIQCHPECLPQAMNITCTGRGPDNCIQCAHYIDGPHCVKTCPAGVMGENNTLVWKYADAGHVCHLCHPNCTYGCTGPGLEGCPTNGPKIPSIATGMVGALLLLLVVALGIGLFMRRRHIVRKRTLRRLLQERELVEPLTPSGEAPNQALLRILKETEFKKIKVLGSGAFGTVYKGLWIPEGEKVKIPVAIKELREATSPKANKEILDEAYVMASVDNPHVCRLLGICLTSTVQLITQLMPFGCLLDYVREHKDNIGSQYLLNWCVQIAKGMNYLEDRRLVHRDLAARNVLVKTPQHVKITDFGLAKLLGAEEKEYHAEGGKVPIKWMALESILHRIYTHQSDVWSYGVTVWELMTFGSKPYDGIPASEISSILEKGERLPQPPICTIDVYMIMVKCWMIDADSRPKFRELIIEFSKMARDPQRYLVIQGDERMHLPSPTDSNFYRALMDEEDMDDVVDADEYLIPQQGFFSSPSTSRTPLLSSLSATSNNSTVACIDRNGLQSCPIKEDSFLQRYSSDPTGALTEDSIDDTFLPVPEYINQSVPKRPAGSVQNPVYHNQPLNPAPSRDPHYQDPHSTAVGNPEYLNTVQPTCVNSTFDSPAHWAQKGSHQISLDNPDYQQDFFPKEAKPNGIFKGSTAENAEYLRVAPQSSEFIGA

[18] = target: Follistatin-related protein 3 (Homo sapiens) (UniProt O95633); experiment: compounds binding follistatin-related protein 3 – biochemical, small-molecule microarray, 635 nm fluorescence, primary screen (AID 1105); conditions: FSTL3 binding, higher = more signal;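 note: score merges emission near 667 nm and signal to noise per printed spot across three slides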
Sequence of Follistatin-related protein 3 (Homo sapiens) (O95633 whole entry, looked up): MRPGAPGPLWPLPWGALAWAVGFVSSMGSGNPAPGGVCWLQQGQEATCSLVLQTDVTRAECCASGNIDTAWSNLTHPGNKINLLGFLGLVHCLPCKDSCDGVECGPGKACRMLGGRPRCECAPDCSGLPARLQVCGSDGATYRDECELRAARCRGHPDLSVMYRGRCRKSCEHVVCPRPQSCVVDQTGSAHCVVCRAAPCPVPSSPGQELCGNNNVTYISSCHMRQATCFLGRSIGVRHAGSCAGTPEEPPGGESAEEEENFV

[19] = target: Dickkopf-related protein 1 (Homo sapiens) (UniProt O94907); experiment: small molecules binding DKK1 protein – biochemical, small-molecule microarray, 635 nm fluorescence scan, primary screen (AID 1106); conditions: higher = more signal;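 note: score merges emission near 667 nm with signal to noise over three replicate slides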
Sequence of Dickkopf-related protein 1 (Homo sapiens) (O94907 whole entry, looked up): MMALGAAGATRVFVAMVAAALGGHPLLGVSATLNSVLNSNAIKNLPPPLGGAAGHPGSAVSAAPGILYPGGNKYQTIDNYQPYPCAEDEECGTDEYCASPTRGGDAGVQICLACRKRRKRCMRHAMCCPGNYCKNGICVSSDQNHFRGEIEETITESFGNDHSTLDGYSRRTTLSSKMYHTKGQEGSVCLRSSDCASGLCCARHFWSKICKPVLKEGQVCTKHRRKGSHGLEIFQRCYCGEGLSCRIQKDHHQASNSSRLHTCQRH

[20] = test system: Inhibin beta A chain (activin A); experiment: small molecules binding activin A – biochemical, small-molecule microarray, 635 nm fluorescence scan, primary screen (AID 1107); conditions: INHBA, higher = more signal;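 note: mouse activin A protein probed at 4.33 µg/mL on printed slides; score merges bound-protein fluorescence near 667 nm with spot signal-to-noise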

Compound	composite z-score [1]	z-score [2]	z-score [3]	z-score [4]	composite z-score [5]	z-score [6]	composite z-score [7]	composite z-score [8]	composite z-score [9]	composite z-score [10]	composite z-score [11]	composite z-score [12]	composite z-score [13]	z-score [14]	composite z-score [15]	composite z-score [16]	composite z-score [17]	composite z-score [18]	composite z-score [19]	composite z-score [20]
CCN1C(=O)[C@H]2[C@H]3[C@H](O)[C@H](O)CC(=NOC)[C@@H]3CC[C@H]2C1=O	-1.1	-0.285 (inactive)	-1.9 (inactive)	-0.495 (inactive)	-0.27	0.525 (inactive)	-0.0192	0.178	-0.065	-0.0581	0.767	-0.0904	-0.0826	0.302 (inactive)	-0.0502	-0.595	0.1	-0.0407	0.179	0.39
CC(C)OC(=O)C=C1C[C@@H](c2cccc(C(F)(F)F)c2)O[C@@H](c2cccc(C(F)(F)F)c2)O1	0.97 and 1.25	0.104 (inactive) and -0.425 (inactive)	0.63 (inactive) and 0.404 (inactive)	0.938 (inactive) and 1.23 (inactive)	2.98 and 2.18	-0.889 (inactive) and -1.05 (inactive)	-0.143 and -0.177	-0.696 and -1.07	-0.534 and -0.875	-0.254 and -0.243	0.937 and 1.55	0.326 and -0.186	0.605 and -0.185	1.12 (inactive) and -1.24 (inactive)	-0.135 and -0.527	0.335 and 0.267	-1.14 and -1.45	-0.815 and -1.39	-0.49 and -0.776	-0.347 and -0.587
C=CCN(Cc1ccccc1)C(=O)C1N(C(C)(C)CO)C(=O)C2C(C(=O)O)C3C=CC21O3 (stereo not given)	-1.67 and -1.32	-0.421 (inactive) and -0.475 (inactive)	-0.369 (inactive) and -0.243 (inactive)	-0.13 (inactive) and -0.429 (inactive)	-0.696 and -1.91	-0.333 (inactive) and 1.73 (inactive)	-0.0563 and -0.136	-2.68 and -1.76	-1.46 and -1.43	-0.25 and -0.242	0.107 and 0.29	-0.135 and -0.486	0.708 and 0.849	0.0525 (inactive) and 0.382 (inactive)	-1.46 and -2	-0.767 and -1.51	-2.64 and -1.86	-1.45 and -1.73	-2.3 and -1.58	-4.6 and -2.88
COC(=O)C1=C(C)N(Cc2ccccc2)[C@]23O[C@](C(=O)OC)(C(=O)N2[C@@H]1c1ccccc1)[C@@H](C(=O)OC)[C@H]3C(=O)OC	-0.584 and 0.5	0.464 (inactive) and 0.457 (inactive)	-0.0252 (inactive) and -0.671 (inactive)	0.667 (inactive) and 0.334 (inactive)	0.19 and 0.0032	0.305 (inactive) and 0.28 (inactive)	-0.277 and -0.259	-0.803 and 0.77	-1.21 and 0.287	-0.173 and -0.115	-0.16 and 0.25	-0.188 and -0.2	-0.248 and -0.593	-0.259 (inactive) and 0.0138 (inactive)	0.393 and 0.372	-0.969 and 0.317	-0.574 and 0.608	-1.14 and 0.664	-0.0647 and 0.549	0.59 and 0.153
C[C@@]1([C@@H](NC(=O)Cc2ccccc2)c2ccc(-c3ccccc3)cc2)C[C@H]1C1CCCCC1	0.314 and 0.316 and 0.125	0.375 (inactive) and 0.029 (inactive) and 0.56 (inactive)	-6 (inactive) and -0.107 (inactive) and 1.45 (inactive)	-0.167 (inactive) and 0.998 (inactive) and 2.36 (inactive)	-0.331 and 2.71 and 2.97	-1.16 (inactive) and -0.413 (inactive) and -1.74 (inactive)	0.586 and 1.19 and -0.294	-0.0626 and -0.481 and -0.08	0.444 and 0.213 and 0.544	0.0843 and 0.812 and -0.116	0.334 and 0.359 and 0.301	1.14 and 1.83 and -0.112	0.775 and 1.08 and 0.538	-4.09 (inactive) and -1.68 (inactive) and 0.868 (inactive)	0.543 and 0.838 and 0.0825	0.271 and 0.234 and 0.826	-0.0372 and 0.289 and -0.265	-0.008 and -0.172 and 0.156	-0.193 and -0.286 and -0.719	1.3 and 1.08 and 0.556
CCN1C(=O)[C@H]2[C@H]3[C@H](O)[C@H](O)CC(=NNC(=O)OCc4ccc(OC)cc4)[C@H]3CC[C@H]2C1=O	0.0536	0.523 (inactive)	-0.312 (inactive)	0.41 (inactive)	0.677	-0.17 (inactive)	0.656	-0.283	-0.143	0.0004	0.182	1.55	1.27	-0.324 (inactive)	0.178	-0.152	-0.698	0.0229	-0.819	0.0193
CC(CO)N1C(=O)[C@@H]2C3C(=O)OCCC=C[C@H]3OC23C=CCN(c2ccc4ccccc4c2)C(=O)[C@@H]13 (stereo not given in full)	0.6 and -0.266	1.09 (inactive) and -1.28 (inactive)	-0.169 (inactive) and -1.95 (inactive)	0.127 (inactive) and -0.589 (inactive)	3.39 and 0.763	-0.138 (inactive) and -0.757 (inactive)	-0.116 and -0.192	-0.571 and -0.51	0.259 and 0.0899	-0.324 and -0.343	0.971 and 0.0013	0.0565 and -0.627	0.691 and -0.64	0.132 (inactive) and 0.555 (inactive)	-0.773 and -0.238	-0.236 and -0.0124	-1.06 and -0.897	-0.352 and 0.329	-1.6 and -0.929	0.665 and 0.142
C=CCN(C(=O)C(c1cccs1)N(C(=O)/C=C\C(=O)O)c1c(Cl)cccc1CO)C(C)(C)C (stereo not given)	-0.971 and -0.911	-0.0947 (inactive) and -0.689 (inactive)	-0.588 (inactive) and -0.587 (inactive)	-0.351 (inactive) and -0.595 (inactive)	-0.586 and 0.277	-0.717 (inactive) and -1.18 (inactive)	0.0765 and 0.231	-3.47 and -2.85	-1.89 and -1.83	-0.309 and -0.338	1.25 and -0.0135	0.352 and 0.285	1.38 and 1.31	-0.321 (inactive) and -0.297 (inactive)	-2.54 and -1.41	-2.14 and -1.33	-2.12 and -2.63	-2.45 and -2.23	-3.69 and -3.04	-3.4 and -1.92
